# Source: PubChem BioAssay AID1259400 (National Center for Advancing Translational Sciences (NCATS), 2018)
# The whole screen tested about 350,000 compounds, of which about 2,100 (0.6%) were called active. Another 1% or so got no clear call; they are omitted.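 The calls were made as follows: active = activity change of -60% or lower, but not beyond a set lower limit; inconclusive = change between -60% and -40%, or beyond the set limit; inactive = change above -40%.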 Only a selection was taken, and actives are over-represented in it overall.
# Target: Relaxin receptor 1 (Homo sapiens) (UniProt Q9HBX9)
# Experiment: qHTS Assay for Antagonists of the Relaxin Receptor RXFP1
# Settings: HEK293-RXFP1, relaxin-stimulated cAMP HTRF, 30 min; at 57.5 µM; stronger effect = lower value
# Excerpt: The relaxin hormone is involved in the variety of biological functions in normal tissues and diseases. The role of relaxin is well-established in female reproduction and parturition, mammary gland and endometrial development, maintenance of myometrial quiescence during pregnancy. Relaxin signaling through its G protein-coupled receptor (GPCR) RXFP1 results in ECM remodeling through regulation of collagen deposition, cell invasiveness, proliferation and overall tissue homeostasis. […] Recombinant human relaxin (rhRlx) is currently being tested in clinical trials as a protective agent in congestive heart failure, in treating severe preeclampsia, and as an anti-fibrotic agent in various organs. […] Upon relaxin binding RXFP1 activation leads to the activation of adenylate cyclase (AC) via G?s. cAMP will activate PKA, which phosphorylates many signaling proteins. Thus, detection of cAMP increase is an easy and reliable indication of relaxin receptor activation. To screen for antagonists of the relaxin receptor, a HEK293T cell line stably transfected with RXFP1 was used. RXFP1 activation by relaxin in presence of various concentrations of tested compounds was assayed by changes in cAMP levels as detected with a time-resolved fluorescence energy transfer (TR-FRET) cAMP detection kit.
# For the primary screening, we used HTRF(R) (Homogenous Time-Resolved Fluorescence) cAMP HiRange assay (Cisbio Bioassays, 62AM6PEJ). Presence of cAMP in the cell lysate disrupts binding between the Cryptate-labeled anti-cAMP and d2-labeled cAMP pair, leading to a decrease in TR-FRET signal. The libraries were screened at two doses (57microM and 11microM), followed by a confirmation of the hits at 7-point serial dilution in the range of final concentrations [57microM - 78nM]. Data were normalized to the controls for basal activity (buffer only) and 100% activity (5 nM porcine relaxin). The EC50 values were determined from concentration-response data modeled with the standard Hill equation. NCGC Assay Protocol Summary: HiHEK (Hawaiian HEK293 LGR7 stably transfected with human RXFP1) were grown in the following media: DMEM+10%FBS+Pen/Strep + Geneticin (1mg/ml). For the assay, the cells were seeded in DMEM+Pen/Strep (with no serum & selective antibiotics) at 2,100 cells/ 3microl/well with MultiDrop Combi dispenser (Thermo Scientific, Logan, UT) onto white tissue culture treated solid bottom1536-well plates (Greiner #789173-F) and allowed to attach/recover overnight at 37 degrees C, 5% CO2. Next, 23nl/well of compound solutions in DMSO were transferred into wells with a pintool (Kalypsis, San Diego, CA). […] EC80 (relaxin at 50pM final concentration) was dispensed to the rest of the plate except columns 1&2 which were used as a negative control (EC0, buffer only), 1microl/well also. The cells were stimulated by relaxin in the presence of compounds for 30 minutes at 37 degrees C, 5% CO2. The detection reagents were prepared individually by dilution in Lysis buffer (supplied with the assay kit) just prior to dispensing. 1microl/well of cAMP-d2 and 1microl/well anti-cAMP-Eu3+-Cryptate antibodies were added simultaneously with BioRAPTR FRDtrade mark Workstation (Beckman Coulter). The plates were incubated at ambient temperature for 30 minutes and, then, FRET signal was read on Envision plate reader (PerkinElmer, Waltham, MA), at wavelengths 340nm (excitation), 615nm & 665nm (emission of donor and acceptor channels respectively).
# % is scaled to controls: 0 for no effect and ±100 for the full control effect.
# Relaxin receptor 1 (Homo sapiens), sequence (Q9HBX9 whole entry, looked up): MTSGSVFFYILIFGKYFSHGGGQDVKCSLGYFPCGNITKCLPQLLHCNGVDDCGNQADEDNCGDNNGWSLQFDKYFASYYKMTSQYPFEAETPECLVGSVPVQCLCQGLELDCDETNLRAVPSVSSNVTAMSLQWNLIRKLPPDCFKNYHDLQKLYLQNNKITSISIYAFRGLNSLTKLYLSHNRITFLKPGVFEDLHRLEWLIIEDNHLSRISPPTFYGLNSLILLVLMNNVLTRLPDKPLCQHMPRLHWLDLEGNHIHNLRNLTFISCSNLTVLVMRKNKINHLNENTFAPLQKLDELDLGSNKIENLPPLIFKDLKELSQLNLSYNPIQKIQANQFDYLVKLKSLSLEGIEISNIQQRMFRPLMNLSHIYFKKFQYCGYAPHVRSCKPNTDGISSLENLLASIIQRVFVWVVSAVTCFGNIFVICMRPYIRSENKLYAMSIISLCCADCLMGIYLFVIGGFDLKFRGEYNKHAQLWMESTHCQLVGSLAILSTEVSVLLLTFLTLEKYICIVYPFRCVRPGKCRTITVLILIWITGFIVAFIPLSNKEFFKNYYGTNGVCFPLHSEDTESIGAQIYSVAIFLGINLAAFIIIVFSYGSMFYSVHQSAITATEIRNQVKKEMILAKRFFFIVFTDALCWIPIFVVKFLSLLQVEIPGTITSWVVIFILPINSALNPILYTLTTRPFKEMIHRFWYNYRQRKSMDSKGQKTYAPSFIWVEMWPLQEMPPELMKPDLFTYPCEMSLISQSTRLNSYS
row,SMILES,"activity change, negative = inhibition"
1,CC1N=C(N)OC1c1ccccc1 (stereo not given),7.33% (inactive)
2,CO[C@]12CC[C@@]3(C[C@@H]1[C@](C)(O)C(C)(C)C)[C@@H]1Cc4ccc(O)c5c4[C@@]3(CCN1CC1CC1)[C@H]2O5,-34% (inactive)
3,Cc1cccc(N2C(=O)NC(=O)/C(=C\c3cnn(-c4ccccc4)c3)C2=O)c1,-97.1% (active)
4,C[C@H]1CN([C@@H](C)CO)C(=O)CCCn2nncc2CO[C@H]1CN(C)C(=O)Oc1ccccc1,-9.78% (inactive)
5,c1cc2c(c(NC3=NCCCS3)c1)CCCC2,4.47% (inactive)
6,O=C1NC(=O)N(Cc2ccco2)C(=O)/C1=C\c1ccc(-c2ccc(F)cc2)o1,-116% (active)
7,CC1=C(C(=O)O)N2C(=O)[C@@H](N)[C@H]2SC1,7.08% (inactive)
8,O=c1c2ccccc2nc(CBr)n1-c1ccc(Cl)cc1,8.62% (inactive)
9,CCCCCCCCCCCCn1ccc(=N)cc1,-73.7% (active)
10,COc1ccc(C2C=C(C)Oc3c2c(=O)oc2ccccc32)cc1OC (stereo not given),-2.25% (inactive)
11,COC(=O)C1=C(c2ccc(OCc3ccccc3)cc2)C[C@@H]2CC[C@H]1N2C(=O)NCc1ccc(Cl)cc1,-0.858% (inactive)
12,O=S(=O)(O)C(F)(F)C(F)(F)C(F)(F)C(F)(F)F,19.3% (inactive)
13,O=C1NC(=O)N(c2ccccc2)C(=O)/C1=C/c1ccc([N+](=O)[O-])s1,-11.7% (inactive)
14,Cc1cc(/C=C2/C(=O)NC(=O)N(Cc3ccco3)C2=O)c(C)n1-c1ccc(C(=O)O)cc1,7.49% (inactive)
15,CCCCC1C(=O)NC(=O)N(C2CCCCC2)C1=O (stereo not given),-10.8% (inactive)
16,CC(c1ccccc1)(c1ccccc1)c1ccncc1,-80.6% (active)
17,C[C@H]1CN([C@@H](C)CO)C(=O)CCCn2nncc2CO[C@H]1CN(C)C(=O)Oc1cccc2ccccc12,3.41% (inactive)
18,CCCOC(=O)c1cncn1C(C)c1ccccc1 (stereo not given),12.5% (inactive)
19,Cc1ncoc1C(=O)NCC1=C(c2cccc3ccccc23)C[C@@H]2CC[C@H]1N2Cc1ccco1,-0.31% (inactive)
20,O=C1NC(=O)C(Cc2ccccc2)C(=O)N1,13.2% (inactive)
21,O=C1NC(=O)N(Cc2ccco2)C(=O)/C1=C\c1cccn1CCOc1ccccc1,2.7% (inactive)
22,CC(=CCOc1ccc2ccc(=O)oc2c1)C1=CC(=O)C(C)(C)O1,1.36% (inactive)
23,O=C1NC(=O)C(CCOc2ccccc2)(CCc2ccccc2)C(=O)N1,1.73% (inactive)
24,CCC1(CC(C)c2ccccc2)C(=O)NC(=O)NC1=O (stereo not given),-60.5% (active)
25,COc1cccc(N2C(=O)NC(=O)/C(=C\c3cn(C)c4ccccc34)C2=O)c1,1.09% (inactive)
